# Reference: PubChem BioAssay (NCATS)
# Records with an inconclusive call do not appear. Unmarked numbers belong to inactive results. The source made the active and inactive calls. Calls come from the whole dose curve; as a rule, active = well fitted inhibition curve with a large enough effect; inconclusive = small, poorly fitted or top-dose-only effect; inactive = flat fitted curve, though single readings scatter.
# System: Zika virus NS2B-NS3 protease
# Assay: Primary screen GU AMC qHTS for Zika virus inhibitors (AID 1347154); note: nearly all actives have a fitted effect of over 70% in size;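 for activity change, negative = inhibition: 0% = no-inhibitor control and -100% = no-enzyme control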
# Conditions: Zika NS2B-NS3 unlinked protease, AMC fluorogenic substrate; series mostly up to 54.1 µM; activity change, negative = inhibition: at the top concentration
# From the text: Avindra Nath, Ph.D., National Institute of Neurological Disorders and Stroke (NINDS), Bethesda, MD
# Radhakrishnan Padmanabhan, Ph.D., Georgetown University (GU), Washington D.C.
# Zika Virus causes congenital defects, including microcephaly and is associated with Guillain-Barre syndrome, eningoencephalitis and myelitis in infected adult. […] Using a target-based approach, we hope to establish a screening paradigm to uncover novel, cell-active NS2B-NS3 protease (Zika Virus) specific inhibitors from NCATS' collection of small molecules using qHTS.
# Early Translation Branch (ETB)
# National Center for Advancing Translational Sciences (NCATS), Rockville, MD
# National Institute of Health (NIH), Bethesda, Maryland
# Padmanabhan lab provided the NS2B hydrophilic domain and NS3 protease domain in a noncovalent complex used for the unlinked assay. Control compound aprotinin is obtained from Thermo Scientific (#78432; Waltham, Massachusetts). NS2B-NS3 AMC substrate (Bz-Nle-Lys-Arg-Arg-AMC; Nle-KRR-AMC) purchased from Bachem (#I-1995; Torrance, CA). Ac-VKTGKR-AMC purchased from Genscript or Bachem, Ac-FAAGKR-AMC purchased from Genscript, Ac-GLVKRR-AMC purchased from Genscript, Ac-LKKR-AMC purchased from Genscript.
# GU AMC unlinked NS2B-NS3 protease qHTS protocol
# Briefly, 3 microL of Zika virus unlinked NS2B-NS3 protease (25 nM for linked final concentration), in assay buffer (10 mM Tris-HCl pH 8.0 with 0.01% Tween 20) was dispensed into a 1,536-well solid-bottom black plate (Greiner Bio One, Monroe, NC). […] Plates were then read immediately on a ViewLux High-throughput CCD imager (PerkinElmer, Waltham, MA) equipped with standard UV fluorescence optics (340(30) nm excitation, 450(20) nm emission) then incubated (room temperature, protected from light) for 15 minutes (~20% conversion). The change in fluorescence intensity over the 15-minute reaction period was normalized against no-inhibitor and no-enzyme controls and the resulting percent inhibition data were fitted to a 4-parameter Hill equation. Aprotinin was used as the intraplate control.
# Potency is the fitted concentration of half-maximal effect.
SMILES,Potency,"activity change, negative = inhibition"
Clc1cccc(N2CCNCC2)c1,inactive,
O=c1oc2ccccc2c(O)c1C(CC(O)c1ccc(-c2ccc(Br)cc2)cc1)c1ccccc1 (stereo not given),14.1 µM (active),
O=C(O)c1ccc2[nH]cc(CCCCN3CC=C(c4ccccc4)CC3)c2c1,inactive,
CCCC(C)(COC(N)=O)COC(=O)NC(C)C (stereo not given),inactive,
O=C1NCN(c2ccccc2)C12CCN(CC1COc3ccccc3O1)CC2 (stereo not given),inactive,
COc1ccc(C(=O)c2c(C)n(CCN3CCOCC3)c3ccccc23)cc1,inactive,
C[C@]12C/C(=C/O)C(=O)C[C@@H]1CC[C@@H]1[C@@H]2CC[C@@]2(C)[C@H]1CC[C@]2(C)O,,3%
CNC(=O)N1N=C(c2ccc(N)cc2)c2cc3c(cc2CC1C)OCO3 (stereo not given),,1.69%
O=C1CC[C@@]2(O)[C@H]3Cc4ccc(O)c5c4[C@@]2(CCN3CC2CC2)[C@H]1O5,inactive,
CN1CCN(C(=O)O[C@H]2c3nccnc3C(=O)N2c2ccc(Cl)cn2)CC1,inactive,
NP(N)(=O)NC(=O)c1ccc(F)cc1,inactive,
Cn1cc(C2=C(c3cn(C4CCN(Cc5ccccn5)CC4)c4ccccc34)C(=O)NC2=O)c2ccccc21,inactive,
Cc1cccc(C)c1NC(=O)CN1CCCC1=O,inactive,
CC(=O)[C@H]1CC[C@H]2[C@@H]3CC[C@H]4C[C@](C)(O)CC[C@]4(C)[C@H]3CC[C@]12C,,2.39%
CCCC1CCCCN1 (stereo not given),,3.59%
c1ccc(C2CC2)c(OCC2=NCCN2)c1,inactive,
CC[N+]1(C)CCCC(OC(=O)C(O)(c2ccccc2)c2ccccc2)C1 (stereo not given),,4.88%
CC(C)=CCOc1c2occc2cc2ccc(=O)oc12,,-7.74%
CC[N+](CC)(CC)CC,,-2.48%
CN1C(=S)CN=C(c2ccccc2)c2cc(Cl)ccc21,,4.75%

SMILES,Potency,"activity change, negative = inhibition"
NN=C(N)N,inactive,
N#CC(C#N)=Cc1ccc(O)c(O)c1,inactive,
CNC(=O)c1ccc(N2C(=S)N(c3ccc(C#N)c(C(F)(F)F)c3)C(=O)C23CCC3)cc1F,,3.46%
Cc1ccc(S(=O)(=O)N[C@@H](CCCCN)C(=O)CCl)cc1,,-11.3%
C[C@@H]1[C@@H](C(=O)C[C@H]2O[C@@H]3O[C@]4(C)CC[C@@H]5[C@H](C)CC[C@@H]([C@H]2C)[C@@]35OO4)O[C@@H]2O[C@]3(C)CC[C@H]4[C@H](C)CC[C@@H]1[C@@]24OO3,,4.27%
O=C(O)C(=O)c1cn(Cc2ccccc2)c2ccc(-c3ccc(OC(F)(F)F)cc3)cc12,6.07 µM (active),
CC(O)(CS(=O)(=O)c1ccc(F)cc1)C(=O)Nc1ccc(C#N)c(C(F)(F)F)c1 (stereo not given),,3.66%
NCC(CC(=O)O)c1ccc(Cl)cc1 (stereo not given),,-12.9% [at 0.59 µM]
NCC(O)c1ccc(O)cc1 (stereo not given),,-5.67%
O=C(NC(O)C(Cl)(Cl)Cl)NC(O)C(Cl)(Cl)Cl (stereo not given),,-0.419%
CCOP(=S)(OCC)Oc1cc(C)nc(C(C)C)n1,,-1.31%
C[C@H]1O[C@@H](O[C@H]2[C@@H](O)C[C@H](O[C@H]3[C@@H](O)C[C@H](O[C@H]4CC[C@@]5(C)[C@H](CC[C@@H]6[C@@H]5CC[C@]5(C)[C@@H](C7=CC(=O)OC7)CC[C@]65O)C4)O[C@@H]3C)O[C@@H]2C)C[C@H](O)[C@@H]1O,,-3.76%
C#CCN(C)[C@H](C)Cc1ccccc1,inactive,
CCN(CC)CCOC(=O)C(O)(c1ccccc1)c1ccccc1,,-1.03%
COC1(CS(=O)c2ccccc2)CCN(CCc2c[nH]c3ccc(F)cc23)CC1 (stereo not given),inactive,
CC(C)CC(N(C)C)C1(c2ccc(Cl)cc2)CCC1 (stereo not given),inactive,
Oc1ccccc1-c1ccccc1,,-8.25%
CN(C)[C@@H]1C(=O)C(C(N)=O)=C(O)[C@@]2(O)C(=O)C3=C(O)c4c(O)cccc4[C@@](C)(O)[C@H]3C[C@@H]12,,-16.5%
Cc1ccc(-c2nc3ccc(C)cn3c2CC(=O)N(C)C)cc1,31.6 µM (active),
CCOC(=O)C1(c2ccccc2)CCN(CCC(C#N)(c2ccccc2)c2ccccc2)CC1,,-4.49%
